Assay outcomes as filed in PubChem.
Cruzain Triton: blocks cruzain activity in presence of Triton detergent; P25779; purified cruzain, Z-FR-AMC fluorescence, 0.01% Triton; Potency, µM, for the others: max response, negative = inhibition, actives largely listed as inhibitors; 0.43% of 200,000 active; AID 1478;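 also: plate controls were neutral wells for no effect and buffer without enzyme for full effect; nearly all actives have a fitted effect of over 40% in size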
Target sequence (P25779 123-467 limits assumed): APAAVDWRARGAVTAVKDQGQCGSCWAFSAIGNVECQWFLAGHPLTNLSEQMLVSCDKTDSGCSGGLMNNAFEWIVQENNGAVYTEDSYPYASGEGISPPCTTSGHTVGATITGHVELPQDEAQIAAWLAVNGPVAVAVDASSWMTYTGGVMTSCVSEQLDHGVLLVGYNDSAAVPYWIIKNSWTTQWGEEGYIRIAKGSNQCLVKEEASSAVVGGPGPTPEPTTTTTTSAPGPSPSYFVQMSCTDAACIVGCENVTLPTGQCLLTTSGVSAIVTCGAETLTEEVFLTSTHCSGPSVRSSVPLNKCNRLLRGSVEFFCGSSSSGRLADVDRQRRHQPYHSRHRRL
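Compounds were screened in titration against cruzain (1.5 nM) with 0.01% Triton X-100 to counter colloidal aggregation. Activity was the AMC fluorescence increase over 60 s after adding 2 uM Z-FR-AMC at pH 5.5.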
Cruzain noTriton: cruzain (T. cruzi) inhibition without detergent; 2.3% of 200,000 active; Potency, µM, without a hit: max response, negative = inhibition, most hits filed as inhibitors; P25779; purified cruzain, Z-FR-AMC fluorescence, no detergent;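 also: plate controls were enzyme without inhibitor for no effect and buffer without enzyme for full effect; nearly all actives have a fitted effect of over 40% in size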
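Purified cruzain at 1.5 nM, pre-incubated 15 min with compound at room temperature in 100 mM sodium acetate pH 5.5, 5 mM DTT, 0.00005% Triton X-100. Reaction started with 2 uM Z-FR-AMC; AMC fluorescence increase over 60 s gives rate.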
Numbers without * were called inactive; u = inconclusive. Most compounds without a hit are left out; they make up all but 2.4% or so of the library. Calls follow the shape of the dose curve; as a rule, active = well fitted curve in the direction sought with a large enough effect; inconclusive = small, poorly fitted or top-dose-only effect, or another doubt; inactive = no such curve, though single readings can be large; an effect the other way counts as inactive or inconclusive. Potency is read from the fitted curve at half-maximal effect.

SMILES | Cruzain Triton | Cruzain noTriton
COc1ccc(-c2nn3c(-c4ccccc4C)nnc3c3ccccc23)cc1 | -10.0% | 16.3%
COCC(=O)N1CCC2(CCCN(c3ccc(-c4ccccc4)cc3)C2)CC1 | -5.7% | u
O=S(=O)(c1ccc(Br)cc1)c1nnn2c1nc(NCCc1ccccc1)c1sccc12 | -0.2% | -0.2%
C/C(=N\NC(=O)C(=O)Nc1cccc(Cl)c1)c1ccncc1 | 1.2% | 1.0%
COc1cccc(-n2c(SCC(=O)Nc3cccc(C)c3)nc3c([nH]c4ccccc43)c2=O)c1 | -0.5% | 31.6µM*
Cc1nnc(NC(=O)CSc2nnc3c(n2)[nH]c2ccccc23)s1 | -2.8% | 4.8%
COc1ccc(S(=O)(=O)N2CCN(C)CC2)c2ccccc12 | -1.6% | -0.7%
O=S(=O)(c1ccc(Cl)cc1)c1nc(-c2ccco2)oc1SCc1ccc(F)cc1 | -14.9% | u
CCOC(=O)c1cc(OC(=O)c2cc(OC)c(OC)c(OC)c2)n(-c2ccccc2)n1 | -4.2% | 9.1%
Cc1ccc(N2CCN(C(=O)NCc3noc4ccccc34)CC2C)cc1 (stereo not given) | -1.6% | -8.0%
Cc1ccc2c(c1)cc1c(=O)n(Cc3ccc(Cl)cc3)nc(C)n12 | -0.9% | -1.9%
O=C(CN1CCc2ccccc21)NCc1ccc2c(c1)OCO2 | -1.8% | -4.2%
O=C1NC(=S)N/C1=C/c1ccc(-c2c(Br)cc([N+](=O)[O-])cc2Br)o1 | -11.6% | 20µM*
COc1cc2c(cc1NC(=S)NC(=O)/C=C/c1ccco1)oc1ccccc12 | -4.6% | 12.6µM*
O=C(Nc1cccc(Cl)c1)C1CCCN(c2ncnc3c2nc2n3CCCCC2)C1 (stereo not given) | -4.7% | u
Oc1c(Br)cc2oc3c(c2c1CNCc1ccccc1)CCCC3 | -7.8% | 31.6µM*
O=C(c1ccco1)[C@@H]1[C@@H]2C(=O)N(c3ccc(Br)cc3)C(=O)[C@@H]2C2c3ccccc3C=CN21 (stereo not given in full) | -3.7% | 12.6µM*
CC(C)CC(=O)Nc1ccc(C(=O)NNC(=O)C(c2ccccc2)c2ccccc2)cc1 | 5.8% | 25.1µM*
N#C/C(=C/c1ccc(-c2ccccc2)o1)c1nc(-c2cccs2)cs1 | -10.1% | 7.94µM*
COn1c2c(c3c4nonc4ccc31)CCCC2 | -9.2% | -3.2%
O=C1CSC(c2nn(-c3ccccc3)cc2-c2cc3ccccc3oc2=O)N1Cc1ccco1 (stereo not given) | 25.1µM* | u
CCOc1ccc2cc(C#N)c(SCC(=O)NC(C)CC)nc2c1 (stereo not given) | 3.3% | 12.6µM*
Cc1ccccc1NC(=O)c1cc(C(=O)c2cc(Cl)ccc2O)cn(-c2ccccc2C)c1=O | -3.7% | 7.94µM*
Cc1cc(NC(=O)CCCN2C(=O)/C(=C/c3cccs3)SC2=S)no1 | -4.9% | u
CCOC(=O)CSc1nc(N(C)C)nc(N(C)C#N)n1 | 15.8µM* | 20µM*
SMILES | Cruzain Triton | Cruzain noTriton
Cc1cccc(CS(=O)(=O)Cc2ccc(C(=O)NC(C)c3ccccc3)o2)c1 (stereo not given) | 0.0% | 13.4%
COc1cccc(-c2csc(-c3c(N)c(C(=O)c4ccc5c(c4)OCO5)n4ccccc34)n2)c1 | -2.1% | 3.16µM*
CC(Sc1nnc(NC(=O)c2cc3ccccc3oc2=O)s1)c1ccccc1 (stereo not given) | 6.4% | 12.6µM*
Cc1nc(NC(=O)/C=C/c2ccccc2)sc1C(=O)Nc1ccccc1 | 2.6% | -18.6%
CSc1nncc(/C(C)=N\Nc2ccccc2)n1 | 6.5% | 5.8%
Cc1ccc(CO)cc1Nc1ncnc2onc(-c3ccc(F)cc3)c12 | -2.1% | 2.1%
O=c1c2[nH]c3ccc(F)cc3c2ncn1CCCN1CCOCC1 | 1.3% | -2.1%
Cc1ccc(NC(=O)CSC2=Nc3ccccc3C3=NC(Cc4ccccc4)C(=O)N23)cc1C (stereo not given) | -6.0% | -20.6%
CCn1c(=O)c(C(=O)NNS(=O)(=O)c2ccc(C)cc2)c(O)c2ccccc21 | -7.1% | -0.3%
COc1ccc(Cc2nc3ccc(C(=O)NCc4cc(Br)ccc4OC)cc3o2)cc1 | -3.2% | u
COc1ccc(C2c3c(-c4ccccc4O)n[nH]c3C(=O)N2CCc2ccc(OC)c(OC)c2)cc1 (stereo not given) | -5.0% | 5.9%
COc1ccc(C(=O)Nc2ccc3nc(SCC(=O)N4CCCc5ccccc54)sc3c2)cc1 | 0.4% | 0.9%
CCn1cc(S(=O)(=O)CC(=O)Nc2ccc(C)cc2)c2ccccc21 | -2.7% | -7.9%
Cc1cc(C)n(/N=C/c2cccc([N+](=O)[O-])c2)c(=O)c1 | -0.5% | -13.0%
COc1ccccc1-c1cc(C(=O)N/N=C/c2cccs2)c2ccccc2n1 | -9.8% | -12.5%
Cc1ccc2c(=O)c(C(=O)c3ccccc3)cn(CC(=O)Nc3ccccc3C)c2n1 | 0.1% | -5.6%
Cc1nc(-c2ccc(S(=O)(=O)N3CCCCCC3)cc2)cs1 | -1.6% | -11.7%
Cc1ccc(C(=O)NCC(=O)OCC(=O)c2ccc(C)c([N+](=O)[O-])c2)cc1 | 15.8µM* | 12.6µM*
N#Cc1ccc(Oc2ccc(-c3nc4ccccc4nc3-c3ccccc3)cc2)cc1C#N | -4.2% | u
Cc1ccccc1C(=O)Nc1cccc(C(=O)OCc2cc(=O)n3ccsc3n2)c1 | 0.9% | 4.6%
C1COC1 | -0.3% | -7.1%
Cc1ccc(CN2C(=O)C3(SCC(=O)N3c3ccc(C)c(C)c3)c3ccccc32)cc1 (stereo not given) | -9.3% | u
Cc1cccc(NC(=O)C2CCCN(S(=O)(=O)c3ccc4c(c3)oc(=O)n4C)C2)c1C (stereo not given) | 1.2% | 3.2%
CCCNc1cc(C)c(C#N)c2nc3ccccc3n12 | 4.3% | 13.0%
NC(=O)CSc1nnc(-c2cc(-c3cccs3)nc3ccccc23)o1 | -10.2% | -18.0%
SMILES | Cruzain Triton | Cruzain noTriton
O=C(O)c1cc2c(s1)-c1ccccc1OC2 | u | 25.1µM*
C[C@@]12CCC(=O)C[C@@H]1CC(=O)[C@H]1[C@H]3CCC[C@]3(C)C(=O)C[C@@H]12 (tested in a mixture with another compound) | -0.8% | 0.1%
CCCCNC(=O)C(c1ccc(OCC(=O)OC)c(C(=O)OC)c1)N(Cc1ccccn1)C(=O)CCCCCN1C(=O)NC(c2ccc(-c3ccccc3)cc2)C(C(=O)OCc2ccccc2)=C1C (stereo not given) | -5.5% | 7.7%
COc1cccc(/C=N/NC(=O)c2ccc(OCc3cccc(Br)c3)cc2)c1 | 0.3% | u
Cc1cc(C(=O)CSc2nnc(-c3ccc(F)cc3)o2)c(C)n1CC1COc2ccccc2O1 (stereo not given) | 5.8% | 15.8µM*
O=C(NC(=S)Nc1ccccc1N1CCCCC1)c1ccc(-c2cccc([N+](=O)[O-])c2)o1 | 2.3% | 5.01µM*
CCCCCC(=O)Nc1nc(C)c(-c2csc(Nc3cc(Cl)ccc3C)n2)s1 | -2.8% | 10µM*
O=C(O)CC1S/C(=N/N=C/C=C/c2ccccc2)NC1=O (stereo not given) | -17.3% | -3.5%
